Hit rate of the full screen: of about 48,000 compounds, about 13,000 (27%) showed an effect of 50% or more. This is one part of the list.

For this experiment, the system named is Wolbachia pipientis. As to the kind of experiment: Anti-Wolbachia Cell-Based Screen. It is filed as functional. Details: scale not given: in the data most compounds retested in dose-response had high values. As to conditions: 5 µM.
Consider `Cn1cnc(S(=O)(=O)N2CCO[C@H]3[C@H](OCC4CC4)CC[C@@H]32)c1`, for which the “Percent Effect” value was determined as -0.8778%.

Regarding `Cc1ccc(O)c(CN2CCn3nc(C(=O)N4CCCC4)cc3C2)n1`, the “Percent Effect” value is listed as -10.87%.

On to `O=C(CN1CCCCCC1)NCCSc1cnn[nH]1`, for which the “Percent Effect” value stood at -5.638%.

In the case of `CN(C)CCn1c2c(ccc1=O)CC(NCc1cccnc1)CC2.O=C(O)C(F)(F)F.O=C(O)C(F)(F)F.O=C(O)C(F)(F)F` (stereo unspecified), the “Percent Effect” value is given as -9.426%.

As to `CCN(CCc1nc2cc(C)ccc2[nH]1)C(=O)[C@@H](N)COC`, the “Percent Effect” value was 2.321%.

Regarding `CC(C)NC(=O)N1CC[C@@H]2CN(S(C)(=O)=O)CCO[C@@H]2C1`, the “Percent Effect” value is given as 112.1%.

For `CCc1nc(C2CCCN(C(=O)c3ccc(OC(C)C)nc3)C2)no1` (stereo unspecified), the “Percent Effect” value is recorded as 4.592%.

Regarding `Cc1cnc(C(=O)NCC2Cc3ccccc3O2)cn1` (stereo unspecified), the “Percent Effect” value is recorded as -10.72%.

Turning to `Cc1nc2nc(C)c3c(=O)n(-c4ccn[nH]4)ccc3n2n1`, the “Percent Effect” value is given as 1.096%.

Turning to `Cc1ncncc1C(=O)N1CCCN(Cc2nccn2C(C)C)CC1`, the “Percent Effect” value was -12.73%.

As to `O=C1OCCN1CCS(=O)(=O)c1cccc(Br)c1`, the “Percent Effect” value is -18.91%.

In the case of `COc1cccc(COC(C)C(=O)N(C)Cc2nnc3n2CCC3)c1` (stereo unspecified), the “Percent Effect” value is -2.392%.

In the case of `CCCc1nc(N2CCN(CC)CC2)c2c(n1)c(C)nn2CC`, the “Percent Effect” value is -11.71%.

Turning to `CCC1=N[C@@]2(CC[C@@H]3CN(S(=O)(=O)N(C)C)C[C@@H]32)C(=O)N1CC(C)C`, the “Percent Effect” value is given as -19.59%.

For `COCCN1C(=O)CC[C@@H]2[C@@H]1CCN2S(=O)(=O)C1CC1`, the “Percent Effect” value worked out at 90.99%.

As for `Cc1ccsc1CNC1CCCc2c1cnn2C.Cl` (stereo unspecified), the “Percent Effect” value was determined as -3.429%.

Consider `CC1=N[C@@]2(CC[C@@H]3CN(C(=O)NCC(C)C)C[C@@H]32)C(=O)N1CC(C)C`, for which the “Percent Effect” value is listed as 8.203%.

For `COc1ccc(Cl)cc1C(=O)N1C[C@H](C(C)C)[C@@H](N)C1`, the “Percent Effect” value was 105.5%.

Regarding `CC(C)Nc1ncnc2c1CCNCC2`, the “Percent Effect” value is reported as -5.966%.

For the molecule `Cn1cnnc1C1CCCN(C(=O)NCCCn2cccn2)C1` (stereo unspecified), the “Percent Effect” value amounted to 106.2%.

On to `Cc1cccc(NC(=O)CNC(=O)Cn2ncc(Cl)c(Cl)c2=O)c1C`, for which the “Percent Effect” value is given as -3.817%.

In the case of `C=Cc1ccc(C(=O)N2CCCC(Nc3ccc(F)cc3)C2)cc1` (stereo unspecified), the “Percent Effect” value is given as -17.89%.

As to `O=C1Nc2ccccc2CNC12CCN(CC1CC1)CC2`, the “Percent Effect” value is 106.1%.

Consider `COc1cccc2c1N(Cc1nc(C3CC3)no1)CCC2`, for which the “Percent Effect” value is on record as -12.66%.

For the molecule `CCOc1ccc(NC(=O)c2cccc(OC)c2OC)cc1`, the “Percent Effect” value came to 0.2949%.

Take `Cc1nn(C)c(N(C)C)c1CNCc1ccc(Cn2cccn2)cc1`: the “Percent Effect” value is on record as 10.8%.

For `O=C(NC1CC(=O)N(C2Cc3ccccc3C2)C1)c1cc[n+]([O-])cc1` (stereo unspecified), the “Percent Effect” value is reported as 5.46%.

Take `CC(=O)N[C@H]1CN(CC(=O)NCc2ccccc2C)C[C@@H]1C(C)C`: the “Percent Effect” value is on record as -0.9175%.

Regarding `CC(C)CO[C@@H]1CC[C@H]2[C@H]1OCCN2S(=O)(=O)C1CC1`, the “Percent Effect” value was found to be 103.9%.

Take `CCCn1nc2c(cc1=O)CN(CCS(C)(=O)=O)CC2`: the “Percent Effect” value is listed as 0.2637%.

In the case of `CN(C)C(C)(C)CNC(=O)C(C)(C)c1ccccc1F`, the “Percent Effect” value is given as -19.41%.

In the case of `CS(=O)(=O)N1CCO[C@@H]2CN(C(=O)N3CCOCC3)CC[C@@H]2C1`, the “Percent Effect” value came to 93.86%.

For `CN(C)C(=O)N1CCC(c2nc3ccc(-c4ccccc4)cn3n2)CC1`, the “Percent Effect” value is given as 107%.

As for `CCOCC1c2c(cnn2C)CCN1C(=O)c1ccncn1.O=C(O)C(F)(F)F` (stereo unspecified), the “Percent Effect” value is listed as -13.88%.

With `Cc1cc(CN2CCCC(NS(C)(=O)=O)C2)ccc1-n1cncn1` (stereo unspecified), the “Percent Effect” value was 11.85%.

Take `CSCc1cccc(S(=O)(=O)NCCCn2ccnc2)c1`: the “Percent Effect” value is listed as -11.24%.

Consider `CCn1cc2c(n1)CN(Cc1ccoc1)CC2COCC1CC1.O=C(O)C(F)(F)F` (stereo unspecified), for which the “Percent Effect” value was -14.5%.

Take `Cn1cccc1C1CCCN1Cc1noc(C(C)(C)C)n1` (stereo unspecified): the “Percent Effect” value turned out to be 89.29%.

`CN1CCC(c2cncc(C(=O)NCc3ccc(F)cc3)n2)CC1`: the “Percent Effect” value turned out to be 172.3%.

As for `Cc1cc(C[S+]([O-])CC(=O)NCC(C)C)no1` (stereo unspecified), the “Percent Effect” value was -9.622%.

Regarding `CC(C)(C)c1coc([C@@H]2COCCN2Cc2ccccn2)n1`, the “Percent Effect” value is on record as -4.744%.

For `Cc1ncc2c(n1)CCN(Cc1nc(Cc3ccccc3)no1)C2`, the “Percent Effect” value came to 2.52%.

`Cc1cc2c(cc1Cl)C=CC1(CCN(CC(=O)N3CCCC3)CC1)O2`: the “Percent Effect” value was 122.5%.

Consider `CN(C)c1cc(CNC(=O)Nc2nncs2)ccn1`, for which the “Percent Effect” value is on record as 51.52%.

As for `COc1ccc(Br)cc1CCC(=O)N1CCSCC1`, the “Percent Effect” value is listed as -8.265%.

As to `O=C(CC1COCCN1)NCCc1nc(-c2ccccn2)no1` (stereo unspecified), the “Percent Effect” value was -14.35%.

For `c1ccc(C2CCCN2Cc2nc(-c3cnccn3)no2)nc1` (stereo unspecified), the “Percent Effect” value came to -14.84%.

`CC(=O)Nc1nc(CN2CCCC2c2cnn(C)c2)cs1` (stereo unspecified): the “Percent Effect” value was -2.623%.

As to `COCc1cc(CC2(NC3CCN(C)CC3)COC2)no1`, the “Percent Effect” value is recorded as 4.63%.

For `Cn1cnnc1SCc1cc2c(cc1Cl)OCO2`, the “Percent Effect” value is 116.9%.

In the case of `O=C(NC(Cc1ccsc1)c1nccs1)C1CCOCC1` (stereo unspecified), the “Percent Effect” value is -7.907%.

`Cc1csc(NC(=O)C2CCN(Cc3cccc4c3OCCO4)CC2)n1`: the “Percent Effect” value is recorded as 93.8%.

For `COCC1(CNc2cc(C(C)C)nc(N)n2)CC1`, the “Percent Effect” value is listed as 12.37%.

Turning to `Cc1ccccc1SC1CCN(C(=O)CCCS(N)(=O)=O)CC1`, the “Percent Effect” value stood at 85.51%.

With `CC(C)C(C(=O)NC1CC1)n1cnc2cc(F)c(F)cc21` (stereo unspecified), the “Percent Effect” value is 15.81%.

Turning to `CCS(=O)(=O)N1CC[C@@H]2[C@H]1CCC(=O)N2CCOC`, the “Percent Effect” value is reported as 101.4%.

Values taken from ChEMBL document CHEMBL3988442, “University of Dundee, Small-Polar-MMV Screening Library” (2021).
